Reference: PubChem BioAssay

Assay: inducers of IRF3 signaling, differentiated THP-1 – cell-based, PMA-stimulated THP-1, luminescence (AID 1053176)
Details: PMA-differentiated THP-1, IRF3 reporter luminescence; stronger effect = higher value; call rule not given here

Fraction signal, inactive:
COc1cc2c(cc1Nc1nc(Nc3ccsc3C(N)=O)c3cc[nH]c3n1)N(C(=O)CN(C)C)CCC2(C)C 0.001
c1cnn2ncc(-c3ccnc(NCCCN4CCOCC4)n3)c2c1 -0.004
Nc1nc(-c2ccccn2)c(-c2ccc3ncccc3n2)s1 -0.01
COc1cc(C)c(NC(=O)CN(C)C)cc1Nc1nc(Nc2cccc(F)c2C(N)=O)c2cc[nH]c2n1 -0.0105
CN(c1ccc(NC(=O)Nc2c(Cl)cccc2Cl)cc1)c1ccnc(Nc2cccc(CS(C)(=O)=O)c2)n1 0.005
COC(=O)Nc1nc2ccc(Oc3ccc(NC(=O)Nc4cc(C(F)(F)F)ccc4F)cc3)cc2s1 0
Fc1ccc(-c2cc(C3CNNC3c3ccccn3)ccn2)cc1 (stereo not drawn) -0.0065
COC(=O)Nc1nc2ccc(Oc3ccc(NC(=O)Nc4cccc(Br)c4)cc3)cc2[nH]1 -0.001
CCC(=O)Nc1ccc(C)c(-c2ccc(C(=O)NCC3CC3)cc2)c1 0.001
Cc1nc(-c2ccccc2)n2nc(NCCCN3CCOCC3)ncc12 -0.0105
COc1cccc(-n2nc(C)c3c(N/N=C(\C)c4ccncc4)ncnc32)c1 -0.0005
N#Cc1ccc(Oc2nccc(-c3c(-c4ccc(F)cc4)ncn3C3CCNCC3)n2)cc1 -0.0025
CCN1CCC(CC(=O)Nc2n[nH]c3nc(-c4cccs4)c(Br)cc23)CC1 0.006
FC(F)(F)CNc1nccc(-c2cnn3ncccc23)n1 -0.0105
CCCN(CCS(C)(=O)=O)Cc1ccc(-c2ccc3ncnc(Nc4ccc(OCc5cccc(F)c5)c(Cl)c4)c3c2)o1 -0.0115
COc1cc(C)c(N(C)C(=O)CN(C)C)cc1Nc1nc(Nc2cccc(F)c2C(N)=O)c2cc[nH]c2n1 -0.0115
Nc1nccc(C#Cc2cncnc2Nc2ccc(OCc3cccc(F)c3)c(Cl)c2)n1 -0.0105
CN1CCC(n2cnc(-c3ccc(F)cc3)c2-c2ccnc(N)n2)CC1 -0.004
COc1ccc(-c2nn3ncccc3c2-c2ccnc(Nc3ccc(Cl)c(C(F)(F)F)c3)n2)cc1 -0.0025
COc1ccc(-c2coc3ncnc(N)c23)cc1 0.002
O=C(Nc1n[nH]c2cc(-c3ccc(F)cc3)ccc12)C1CC1 -0.001
Fc1ccc(-c2nn3ncccc3c2-c2ccnc(Nc3ccc4c(c3)OCCO4)n2)cc1 -0.003
CCn1c(-c2nonc2N)nc2c(C#CC(C)(C)O)nc(OCCNC)cc21 -0.006
CCn1c(-c2nonc2N)nc2c(C#CCN)ncc(OCCCN)c21 -0.008
Cc1ccc(C(=O)NC2CC2)cc1-c1ccc2[nH]ncc2c1 0.0035
COc1cc(N2CCN(C(C)C)CC2)ccc1Nc1nc(Nc2cccc(F)c2C(=O)O)c2cc[nH]c2n1 0.0115
COc1ccccc1Nc1ncc(-c2ccccc2)o1 0.001
COC(=O)Nc1nc2ccc(S(=O)(=O)c3ccc(NC(=O)Nc4cc(C(F)(F)F)ccc4F)cc3)cc2[nH]1 0
